Assay results reported in PubChem BioAssay.
The source made the active and inactive calls. Unless noted, no stated cut-off is given here; in the data, active means inhibition above about 36%; inactive means the rest.

Tests used:
[1] = molecular target: Nuclear receptor coactivator 3 (Homo sapiens) (UniProt Q9Y6Q9); assay: NCOA3 GAL4-fusion reporter inhibition – cell-based, luminescence, quadruplicate, confirmation (AID 588792;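 active means mean inhibition over 43.08%, the solvent-only control mean plus 3 SD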;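 further: 0% = DMSO treated cells and 100% = gossypol at 36 µM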); details: HEK293 GAL4-SRC3 luciferase reporter, at 3.6 µM, stronger effect = higher value
[2] = test system: transactivating tegument protein VP16 (Human herpesvirus 1), Gal4-VP16 luciferase reporter; assay: repression of VP16-driven luciferase reporter – cell-based, luminescence, high throughput, counter-screen for SRC3 inhibitor project (AID 588794; in the data active means inhibition above about 30%); details: mammalian cells, at 3.6 µM, stronger effect = higher value
[3] = molecular target: Nuclear receptor coactivator 1 (Homo sapiens) (UniProt Q15788); assay: NCOA1 GAL4-fusion reporter inhibition – cell-based, luminescence, quadruplicate, confirmation (AID 588820;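 active means mean inhibition above 46.68%, the untreated control wells mean plus 3 SD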;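 further: 0% = DMSO wells and 100% = gossypol 36 µM treated wells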); details: HEK293 GAL4-SRC1 luciferase reporter, at 3.6 µM, stronger effect = higher value
[4] = repression of VP16-driven luciferase reporter – cell-based, luminescence, high throughput, counter-screen for SRC1 inhibitor project (AID 588824; in the data active means inhibition above about 25%); details: cell-based VP16 transactivation luciferase luminescence; at 3.6 µM; stronger effect = higher value
[5] = StAR promoter reporter inhibitors, counter-screen for LRH-1 inverse agonist project, cell-based, luminescence, high throughput (AID 651611; in the data active means inhibition above about 28%); details: StAR promoter luciferase reporter counterscreen, at 3.6 µM, stronger effect = higher value
[6] = molecular target: Nuclear receptor subfamily 5 group A member 2 (Homo sapiens) (UniProt O00482); assay: NR5A2 activity suppression in reporter cells – cell-based, luminescence, confirmation (AID 651613; in the data active means inhibition above about 42%;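 further: HEK293T cells co-transfected with LRH-1 and StAR promoter luciferase reporter; 0% = vehicle wells and 100% = parental cells lacking receptor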); details: cell-based LRH-1 luciferase reporter, inverse agonism; at 3.6 µM; stronger effect = higher value
[7] = molecular target: Steroidogenic factor 1 (Homo sapiens) (UniProt Q13285); assay: inverse agonism at SF1 nuclear receptor – cell-based, luminescence, high throughput, counter-screen for LRH-1 inverse agonist project (AID 651614; in the data active means inhibition above about 44%;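 further: cells cotransfected with StAR promoter reporter and SF1 expression vector; 0% = vehicle on cells with receptor and 100% = vehicle on cells lacking receptor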); details: cell-based SF1 luciferase reporter, at 3.6 µM, stronger effect = higher value
[8] = compounds suppressing VP16-driven luciferase signal – cell-based, luminescence, high throughput, counter-screen for LRH-1 inverse agonist project (AID 651615; in the data active means inhibition above about 33%); details: Gal4-VP16 luciferase reporter cells, at 3.6 µM, stronger effect = higher value
[9] = test system: transactivating tegument protein VP16 (Human herpesvirus 1); assay: compounds suppressing VP16-driven luciferase signal – cell-based, luminescence, single concentration, counter-screen for SRC2 inhibitor project (AID 652007); details: cell-based VP16 transactivation luciferase reporter, at 8.9 µM, stronger effect = higher value
[10] = molecular target: Nuclear receptor coactivator 2 (Homo sapiens) (UniProt Q15596); assay: inhibition of GAL4-SRC2 driven luciferase expression – cell-based, luminescence, HEK293, triplicate, confirmation (AID 652008;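 active means mean inhibition above 46.5%, the solvent-only control mean plus 3 SD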;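 further: 0% = DMSO-treated cells and 100% = Gossypol at 36 µM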); details: HEK293 GAL4-SRC2 luciferase reporter, at 8.9 µM, stronger effect = higher value

Measured: inhibition

Sequence of Steroidogenic factor 1 (Homo sapiens) (Q13285 whole entry, looked up, the tested form may be a part): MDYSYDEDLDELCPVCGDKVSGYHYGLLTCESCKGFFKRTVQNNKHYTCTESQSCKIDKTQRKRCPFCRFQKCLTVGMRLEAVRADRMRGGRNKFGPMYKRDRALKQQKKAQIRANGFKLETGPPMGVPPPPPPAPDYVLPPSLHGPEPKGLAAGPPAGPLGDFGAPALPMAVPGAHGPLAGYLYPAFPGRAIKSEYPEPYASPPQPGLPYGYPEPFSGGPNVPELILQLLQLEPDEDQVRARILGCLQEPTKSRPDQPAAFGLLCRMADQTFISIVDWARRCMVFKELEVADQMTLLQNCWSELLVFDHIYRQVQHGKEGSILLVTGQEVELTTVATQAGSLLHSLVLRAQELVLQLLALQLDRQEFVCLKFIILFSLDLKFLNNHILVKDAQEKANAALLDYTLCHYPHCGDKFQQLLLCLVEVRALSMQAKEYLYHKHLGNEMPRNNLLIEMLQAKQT
Sequence of Nuclear receptor coactivator 3 (Homo sapiens) (Q9Y6Q9 whole entry, looked up, the tested form may be a part): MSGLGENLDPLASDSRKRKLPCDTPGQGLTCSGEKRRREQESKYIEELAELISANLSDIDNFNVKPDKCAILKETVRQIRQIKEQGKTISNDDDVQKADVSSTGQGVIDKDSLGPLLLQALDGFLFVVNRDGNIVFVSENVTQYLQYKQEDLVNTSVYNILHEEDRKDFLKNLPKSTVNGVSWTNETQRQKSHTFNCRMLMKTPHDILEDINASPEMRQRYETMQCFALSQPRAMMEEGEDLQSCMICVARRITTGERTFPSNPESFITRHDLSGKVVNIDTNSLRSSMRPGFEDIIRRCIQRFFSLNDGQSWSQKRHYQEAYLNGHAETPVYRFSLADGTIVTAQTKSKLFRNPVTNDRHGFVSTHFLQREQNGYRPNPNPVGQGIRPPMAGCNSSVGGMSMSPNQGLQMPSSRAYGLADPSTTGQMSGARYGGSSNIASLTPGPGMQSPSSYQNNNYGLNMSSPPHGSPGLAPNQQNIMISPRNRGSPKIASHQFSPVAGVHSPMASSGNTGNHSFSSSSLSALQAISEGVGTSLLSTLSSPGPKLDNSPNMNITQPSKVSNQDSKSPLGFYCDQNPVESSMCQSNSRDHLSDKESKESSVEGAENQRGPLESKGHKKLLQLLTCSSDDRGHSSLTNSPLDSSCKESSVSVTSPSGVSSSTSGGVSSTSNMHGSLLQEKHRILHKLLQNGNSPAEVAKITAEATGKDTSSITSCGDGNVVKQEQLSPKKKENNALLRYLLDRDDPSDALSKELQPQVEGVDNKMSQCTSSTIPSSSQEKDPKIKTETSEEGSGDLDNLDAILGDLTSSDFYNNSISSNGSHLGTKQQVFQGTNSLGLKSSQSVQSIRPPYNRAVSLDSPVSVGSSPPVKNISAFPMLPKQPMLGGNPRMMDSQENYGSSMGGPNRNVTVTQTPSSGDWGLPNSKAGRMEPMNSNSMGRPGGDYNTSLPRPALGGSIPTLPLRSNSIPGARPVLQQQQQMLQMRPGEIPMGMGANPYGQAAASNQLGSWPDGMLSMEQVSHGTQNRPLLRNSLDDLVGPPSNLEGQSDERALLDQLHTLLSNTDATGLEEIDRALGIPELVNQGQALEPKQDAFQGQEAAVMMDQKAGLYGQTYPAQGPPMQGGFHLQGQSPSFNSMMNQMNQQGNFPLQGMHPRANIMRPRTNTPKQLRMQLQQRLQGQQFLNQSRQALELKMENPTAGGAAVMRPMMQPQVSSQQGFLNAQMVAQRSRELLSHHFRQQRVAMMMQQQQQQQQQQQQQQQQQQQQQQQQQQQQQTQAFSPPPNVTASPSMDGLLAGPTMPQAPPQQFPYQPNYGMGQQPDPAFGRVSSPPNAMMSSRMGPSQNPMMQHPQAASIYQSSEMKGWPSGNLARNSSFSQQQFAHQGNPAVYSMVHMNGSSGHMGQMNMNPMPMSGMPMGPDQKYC
Sequence of Nuclear receptor coactivator 2 (Homo sapiens) (Q15596 whole entry, looked up, the tested form may be a part): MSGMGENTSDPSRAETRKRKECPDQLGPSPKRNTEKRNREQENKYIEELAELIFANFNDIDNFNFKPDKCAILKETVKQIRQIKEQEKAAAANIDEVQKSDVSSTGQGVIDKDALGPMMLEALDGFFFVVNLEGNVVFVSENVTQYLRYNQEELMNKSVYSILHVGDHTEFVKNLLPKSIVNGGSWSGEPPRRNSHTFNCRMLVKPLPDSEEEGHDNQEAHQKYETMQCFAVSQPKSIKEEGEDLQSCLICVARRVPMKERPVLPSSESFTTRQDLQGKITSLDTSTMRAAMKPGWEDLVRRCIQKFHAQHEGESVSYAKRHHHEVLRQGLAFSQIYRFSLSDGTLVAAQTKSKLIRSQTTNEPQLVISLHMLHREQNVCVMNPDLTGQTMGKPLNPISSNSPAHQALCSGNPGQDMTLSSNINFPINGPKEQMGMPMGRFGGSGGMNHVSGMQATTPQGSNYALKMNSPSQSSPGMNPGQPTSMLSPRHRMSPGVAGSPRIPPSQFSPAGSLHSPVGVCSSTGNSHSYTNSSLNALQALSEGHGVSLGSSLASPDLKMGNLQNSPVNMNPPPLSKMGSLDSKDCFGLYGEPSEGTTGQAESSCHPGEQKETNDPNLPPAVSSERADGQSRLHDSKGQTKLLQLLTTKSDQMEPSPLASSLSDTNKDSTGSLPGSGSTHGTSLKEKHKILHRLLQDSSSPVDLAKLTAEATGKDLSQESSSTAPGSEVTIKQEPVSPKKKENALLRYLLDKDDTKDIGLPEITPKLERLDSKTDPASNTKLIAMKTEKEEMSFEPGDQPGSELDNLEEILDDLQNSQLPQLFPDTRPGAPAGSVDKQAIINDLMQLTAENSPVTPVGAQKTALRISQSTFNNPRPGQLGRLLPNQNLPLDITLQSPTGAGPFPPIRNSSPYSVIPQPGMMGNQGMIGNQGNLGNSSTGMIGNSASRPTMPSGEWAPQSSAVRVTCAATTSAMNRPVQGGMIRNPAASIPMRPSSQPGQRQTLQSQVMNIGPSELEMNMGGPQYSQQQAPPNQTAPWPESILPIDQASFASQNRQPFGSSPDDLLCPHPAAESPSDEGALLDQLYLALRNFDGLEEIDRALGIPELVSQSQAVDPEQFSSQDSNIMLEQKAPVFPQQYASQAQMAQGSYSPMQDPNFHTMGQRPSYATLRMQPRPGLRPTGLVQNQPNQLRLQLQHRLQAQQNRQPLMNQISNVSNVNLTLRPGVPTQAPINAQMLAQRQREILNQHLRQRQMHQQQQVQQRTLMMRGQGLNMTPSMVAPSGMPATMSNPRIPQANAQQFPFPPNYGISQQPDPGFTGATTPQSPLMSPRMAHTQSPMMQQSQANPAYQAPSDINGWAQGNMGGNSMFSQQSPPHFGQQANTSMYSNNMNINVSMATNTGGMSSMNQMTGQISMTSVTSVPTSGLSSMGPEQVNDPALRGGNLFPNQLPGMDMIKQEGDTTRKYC
Sequence of Nuclear receptor coactivator 1 (Homo sapiens) (Q15788 whole entry, looked up, the tested form may be a part): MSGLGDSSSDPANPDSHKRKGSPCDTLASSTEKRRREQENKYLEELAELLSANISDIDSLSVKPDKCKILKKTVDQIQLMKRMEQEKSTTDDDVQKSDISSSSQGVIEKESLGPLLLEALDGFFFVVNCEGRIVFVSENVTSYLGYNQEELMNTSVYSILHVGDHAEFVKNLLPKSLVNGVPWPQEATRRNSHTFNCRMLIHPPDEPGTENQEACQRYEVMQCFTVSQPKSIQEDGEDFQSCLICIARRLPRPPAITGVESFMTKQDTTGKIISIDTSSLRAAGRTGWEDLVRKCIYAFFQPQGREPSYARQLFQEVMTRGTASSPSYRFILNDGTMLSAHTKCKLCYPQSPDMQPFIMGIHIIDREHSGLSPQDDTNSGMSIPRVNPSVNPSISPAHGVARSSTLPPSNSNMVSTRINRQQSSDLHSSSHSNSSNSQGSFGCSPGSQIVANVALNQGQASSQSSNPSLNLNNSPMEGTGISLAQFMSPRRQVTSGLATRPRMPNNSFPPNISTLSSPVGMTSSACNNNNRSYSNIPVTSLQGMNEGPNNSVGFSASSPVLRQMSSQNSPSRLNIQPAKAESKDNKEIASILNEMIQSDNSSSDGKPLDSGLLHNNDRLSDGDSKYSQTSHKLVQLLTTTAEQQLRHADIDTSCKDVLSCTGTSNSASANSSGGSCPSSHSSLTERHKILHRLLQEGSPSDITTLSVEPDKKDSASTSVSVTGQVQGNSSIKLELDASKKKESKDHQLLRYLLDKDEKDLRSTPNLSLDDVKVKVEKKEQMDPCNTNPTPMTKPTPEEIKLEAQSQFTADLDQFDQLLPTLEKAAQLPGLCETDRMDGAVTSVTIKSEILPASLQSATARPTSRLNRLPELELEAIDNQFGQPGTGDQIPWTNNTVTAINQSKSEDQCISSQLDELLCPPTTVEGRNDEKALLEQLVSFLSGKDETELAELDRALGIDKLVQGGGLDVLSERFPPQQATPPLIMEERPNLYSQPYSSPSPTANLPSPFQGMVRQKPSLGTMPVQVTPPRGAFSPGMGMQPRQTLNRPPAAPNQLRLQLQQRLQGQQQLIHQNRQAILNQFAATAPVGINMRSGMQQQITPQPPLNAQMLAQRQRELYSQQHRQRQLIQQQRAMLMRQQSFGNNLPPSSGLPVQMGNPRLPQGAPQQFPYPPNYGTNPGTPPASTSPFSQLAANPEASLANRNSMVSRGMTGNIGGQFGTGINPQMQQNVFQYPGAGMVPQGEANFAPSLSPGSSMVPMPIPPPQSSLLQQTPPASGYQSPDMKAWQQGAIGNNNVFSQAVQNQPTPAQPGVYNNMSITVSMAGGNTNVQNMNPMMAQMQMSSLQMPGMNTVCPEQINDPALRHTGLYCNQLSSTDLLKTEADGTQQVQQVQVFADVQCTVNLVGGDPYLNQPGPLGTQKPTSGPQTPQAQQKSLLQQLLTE

N#Cc1c(N)n(C2OC(CO)C(O)C2O)c2ncnc(N)c12 (stereo not given)
active: [1] 96% | [2] 96% | [3] 79.9% | [4] 95.1% | [5] 85.9% | [6] 106% | [7] 95.6% | [8] 96.3% | [9] 62% | [10] 66.3%

O=C(Nc1nc2ccccc2[nH]1)c1ccccc1F
active: [9] 43.9% | [10] 67.2%
inactive: [1] 27.6% | [2] 19.6% | [3] -26.7% | [4] 11.2% | [5] -0.87% | [6] -32.3% | [7] 13.5% | [8] -10.4%

Cc1cc(C)c2sc(NNC(=O)c3ccc(S(=O)(=O)N4CCc5ccccc5C4)cc3)nc2c1
active: [1] 46.6% | [2] 41.1% | [3] 50% | [4] 46.6% | [5] 68.6% | [6] 89.6% | [7] 66.8% | [8] 66.6%
inactive: [9] -4.24% | [10] 29.3%

COc1cccc(NC(=O)CSc2nnc(-c3cc(C)n(-c4ccccc4)c3C)o2)c1
active: [1] 46.8% | [10] 48.5%
inactive: [2] 23.3% | [3] 3.49% | [4] -14.5% | [5] -29.8% | [6] -55.2% | [7] -12.4% | [8] -23.9% | [9] 11%

S=C(Nc1ccccc1)Nc1ccc(OCc2ccc(Cl)cc2Cl)cc1
inactive: [2] 25.4% | [3] 43.6% | [4] 24.4%
active: [1] 46.7% | [5] 63.4% | [6] 72.3% | [7] 59.5% | [8] 39.4% | [9] 83.7% | [10] 93.9%

COC1=CC(=O)c2c(ccc3ncnc(N)c23)C1=O
inactive: [3] -4.46%
active: [1] 60.8% | [2] 65.1% | [4] 64.3% | [5] 62.4% | [6] 82.8% | [7] 84.6% | [8] 82.1% | [9] 37.5% | [10] 69.5%

Cc1ccc2oc(/N=C(\N)NC(=O)C(C)(C)C)nc2c1
active: [1] 82.8% | [2] 73.6% | [3] 65.2% | [4] 61.1% | [5] 80.4% | [6] 51.4% | [7] 75.4% | [8] 61.7% | [9] 77.6% | [10] 91.5%

Cc1nc2c(-c3ccc(F)cc3)cnn2c(N)c1-c1ccccc1
active: [1] 55.5% | [2] 38.8% | [9] 74.5% | [10] 79.6%
inactive: [3] 29.6% | [4] 7.29% | [5] 6.33% | [6] -102% | [7] -17.6% | [8] -0.77%

Cc1ccc(C(=O)N/N=C/c2ccc([N+](=O)[O-])s2)cc1
active: [1] 54.5% | [2] 39.1% | [4] 44.4% | [5] 70.3% | [6] 83.9% | [7] 75.6% | [8] 52.3% | [9] 82.5% | [10] 92.4%
inactive: [3] 33.7%

S=C(NCCCCN(Cc1ccc(Cl)cc1)c1ccc(Br)cn1)NCCCc1cnc[nH]1
active: [1] 93.1% | [2] 72.5% | [3] 76.5% | [4] 60.9% | [5] 90.1% | [6] 103% | [7] 96.7% | [8] 86.5% | [10] 54.5%
inactive: [9] 23.1%

CC1CC(C)C(=NNC(N)=O)C(C(O)CC2CCC(=O)NC2=O)C1 (stereo not given)
active: [5] 63.1% | [6] 76.7% | [7] 75.8%
inactive: [1] 9.15% | [2] 11.3% | [3] 33.6% | [4] 7.8% | [8] 30% | [9] 8% | [10] -0.31%

N#Cc1c(NC(=O)CSc2ncn[nH]2)sc2c1CCCCC2
inactive: [3] 28.3%
active: [1] 51.8% | [2] 65.9% | [4] 59% | [5] 29.9% | [6] 62.8% | [7] 50.1% | [8] 60.7% | [9] 87.6% | [10] 88%

Cc1nn(-c2ccccc2Cl)c(Cl)c1/C=N/Nc1nc2ccccc2s1
inactive: [6] 21.8%
active: [1] 64.1% | [2] 73.5% | [3] 48.1% | [4] 57.4% | [5] 82.7% | [7] 73.5% | [8] 58.5% | [9] 82.7% | [10] 91.7%

O=C(NN=Cc1c(O)ccc2ccccc12)c1ccncc1
active: [1] 77% | [2] 70.6% | [3] 65.6% | [4] 65.3% | [5] 87.4% | [6] 104% | [7] 89.8% | [8] 77.4%
inactive: [9] -16.9% | [10] 38%
